Outcome and AC50 data for six molecules are collected here from PubChem BioAssay (EPA / NIEHS).

Several values for one entry are separate records, joined by “and”; a condition that tells them apart may be missing. Identical values can stand only once. Inconclusive results are not listed. Some compounds were tested as several samples or in several runs, with calls that do not always agree. Activity calls are given as the source filed them. The calls were made as follows, unless noted: active = hit-call score of the fitted dose curve at least 0.9, where 1 is the maximum; inactive = score below 0.9.

Test [1] in a line: ATG_GAL4_TRANS: Attagene TRANS-FACTORIAL HepG2 Assay for GAL4 (Internal Marker) (AID 2282976; active = hit-call score of the fitted dose curve at least 0.9, where 1 is the maximum). Conditions: HepG2 Attagene TRANS GAL4 internal marker reporter. The procedure, abridged: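 Background-control readout: GAL4-UAS reporter transcript in transiently transfected HepG2 cells after 24 h compound exposure. Measured by RT-PCR, 6-FAM primer extension, HpaI digest and capillary electrophoresis; gain-of-signal fit versus DMSO.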

Test [2] has as its target Oxysterols receptor LXR-alpha (Homo sapiens) (UniProt Q13133). Put plainly: ATG_LXRa_TRANS: Attagene TRANS-FACTORIAL HepG2 Assay for human Liver X Receptor alpha (LXRa) (AID 2282980; active = hit-call score of the fitted dose curve at least 0.9, where 1 is the maximum). Conditions: HepG2 Attagene TRANS reporter, LXRa transactivation. In short, it runs like this:
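HepG2 cells transiently transfected with GAL4-UAS reporter units for chimeric NR-Gal4 proteins, exposed to chemicals for 24 h. Reporter mRNA quantified by RT-PCR and capillary electrophoresis; gain of signal fitted relative to DMSO.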

Test [3] addresses Oxysterols receptor LXR-beta (Homo sapiens) (UniProt P55055). The experiment in a line: ATG_LXRb_TRANS: Attagene TRANS-FACTORIAL HepG2 Assay for human Liver X Receptor beta (LXRb) (AID 2282981; active = hit-call score of the fitted dose curve at least 0.9, where 1 is the maximum). Conditions: HepG2 Attagene TRANS GAL4-LXRb reporter, mRNA. The procedure, abridged: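 Measures induction of a Gal4-driven reporter transcript in HepG2 cells expressing an exogenous LXRb-Gal4 fusion. Cells are exposed to compound for 24 h before RNA isolation and RT-PCR with capillary electrophoresis detection.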

For test [4], the target named is Hepatocyte nuclear factor 4-alpha (Homo sapiens) (UniProt P41235). Put plainly: ATG_HNF4a_TRANS: Attagene TRANS-FACTORIAL HepG2 Assay for human Hepatocyte Nuclear Factor 4 alpha (HNF4a) (AID 2282982; active = hit-call score of the fitted dose curve at least 0.9, where 1 is the maximum). Conditions: HepG2 HNF4a transactivation reporter, mRNA readout. The procedure, abridged:
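In this trans-factorial format, a chimeric HNF4a-GAL4 fusion drives a GAL4-UAS reporter in transfected HepG2 liver cells. After 24 h treatment, reporter mRNA induction is measured by RT-PCR with capillary electrophoresis, relative to DMSO.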

Test [5] in a line: ATG_M_06_TRANS: Attagene TRANS-FACTORIAL HepG2 Assay for M06 Transcription Factor (Internal Marker) (AID 2282983; active = hit-call score of the fitted dose curve at least 0.9, where 1 is the maximum). Conditions: HepG2 Attagene TRANS M06 internal marker reporter. In short, it runs like this: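 mRNA levels of a reporter transcript, quantified as FAM fluorescence on capillary electrophoresis, served as readout. HepG2 cells expressing exogenous GAL4-chimera reporter constructs were exposed for 24 h. Gain of signal over DMSO was evaluated.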

The nature of test [6]: ATG_M_32_TRANS: Attagene TRANS-FACTORIAL HepG2 Assay for M32 Transcription Factor (Internal Marker) (AID 2282984; active = hit-call score of the fitted dose curve at least 0.9, where 1 is the maximum). Conditions: HepG2 Attagene TRANS M32 internal marker reporter. The procedure, abridged: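 After 24 h dosing of transfected HepG2 cells, total RNA was reverse-transcribed, reporter sequences PCR-amplified, 6-FAM labelled by primer extension and HpaI-digested before capillary electrophoresis. Signal increase over DMSO was fitted.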

Test [7] addresses Nuclear receptor subfamily 4 group A member 2 (Homo sapiens) (UniProt P43354). The experiment in a line: ATG_NURR1_TRANS: Attagene TRANS-FACTORIAL HepG2 Assay for human Nuclear Receptor Related Protein 1 (NURR1) (AID 2282985; active = hit-call score of the fitted dose curve at least 0.9, where 1 is the maximum). Conditions: HepG2 Attagene TRANS reporter, mRNA readout. In short, it runs like this: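 Chimeric NR-Gal4 fusion activity measured in HepG2 after 24 h treatment. Reporter transcripts detected by RT-PCR and capillary electrophoresis fluorescence; positive-direction curve fitting against DMSO.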

The target in test [8] is Transcriptional activator Myb (Homo sapiens) (UniProt P10242). The experiment in a line: ATG_Myb_CIS: Attagene CIS-FACTORIAL HepG2 Assay for human Myeloblastosis (Myb) Proto-Oncogene Transcription Factor (AID 2282986). The settings on record: HepG2 Attagene CIS-FACTORIAL Myb reporter transcription; actives raise or lower the signal. The procedure, abridged:
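HepG2 cells were transiently transfected with cis-regulated multiple reporter transcription units reflecting endogenous Myb activity, then exposed to compound for 24 hours. Reporter mRNA was measured by RT-PCR with capillary electrophoresis; bidirectional fitting versus DMSO baseline.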

Test [9] addresses Nuclear respiratory factor 1 (Homo sapiens) (UniProt Q16656). The experiment in a line: ATG_NRF1_CIS: Attagene CIS-FACTORIAL HepG2 Assay for human Nuclear Respiratory Factor 1 (NRF1) Orphan Gene (AID 2282987). Conditions: HepG2 NRF1 cis-element reporter, Attagene multiplex; actives raise or lower the signal. In short, it runs like this:
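HepG2 cells transiently transfected with multiple reporter transcription units under cis-regulatory promoter control, so endogenous transcription-factor activity is read. After 24 h compound exposure, reporter mRNA quantified by RT-PCR, fluorescent labelling, HpaI digestion and capillary electrophoresis; bidirectional fitting versus DMSO.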

Test [10] deals with Myc proto-oncogene protein (Homo sapiens) (UniProt P01106). Put plainly: ATG_Myc_CIS: Attagene CIS-FACTORIAL HepG2 Assay for human Myelocytomatosis (Myc) Proto-Oncogene Transcription Factor (AID 2282990). Conditions: HepG2, Attagene cis-reporter transcription factor activity; actives raise or lower the signal. The procedure, abridged:
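Multiplexed cis-reporter transcription in HepG2 cells after 24 h chemical treatment. Reporter mRNA measured by RT-PCR and capillary electrophoresis fluorescence; activity fitted bidirectionally against DMSO control.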

The nature of test [11]: ATG_Oct_MLP_CIS: Attagene CIS-FACTORIAL HepG2 Assay for human Octamer-Binding Transcription Factor (Oct) (AID 2282993). The settings on record: HepG2 Attagene cis-factorial Oct reporter, mRNA; actives raise or lower the signal. The procedure, abridged:
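HepG2 cells transiently transfected with cis-promoter-driven multiplexed reporter transcription units, dosed for 24 h. Reporter mRNA quantified by RT-PCR, fluorescent labelling, HpaI digestion and capillary electrophoresis; bidirectional fits versus DMSO baseline.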

The target in test [12] is Cellular tumor antigen p53 (Homo sapiens) (UniProt P04637). Put plainly: ATG_p53_CIS: Attagene CIS-FACTORIAL HepG2 Assay for human p53 Transcription Factor (AID 2282994). The settings on record: HepG2 p53 cis-element reporter, Attagene mRNA; actives raise or lower the signal. In short, it runs like this:
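Read-out: reporter mRNA by RT-PCR plus capillary electrophoresis with fluorescence detection. Human HepG2 liver cells carried transfected multi-reporter cis-element constructs, dosed 24 h. Gain or loss of signal fitted bidirectionally against DMSO control.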

A short description of test [13]: BSK_3C_TissueFactor: BioMAP Diversity Plus: 3C Assay for Tissue Factor Biomarker Activity (AID 2282997). Conditions: BioMAP 3C HUVEC, tissue factor biomarker readout; actives raise or lower the signal. The procedure, abridged: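 Tissue Factor measured by ELISA, 24 h after treatment of primary HUVEC in the BioMAP 3C setting.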
Test [14] in a line: BSK_3C_uPAR: BioMAP Diversity Plus: 3C Assay for Urokinase-type plasminogen activator receptor (uPAR) Biomarker Activity (AID 2282998). Conditions: BioMAP 3C HUVEC, uPAR biomarker ELISA; actives raise or lower the signal. The procedure, abridged:
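Human umbilical vein endothelial primary cells were exposed to test chemical for 24 h. Cell-surface uPAR was then quantified by ELISA, and responses were fitted bidirectionally against DMSO as negative control and baseline.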
For orientation: An ELISA detects its analyte on a solid surface through an enzyme-linked reagent.

A short description of test [15]: BSK_3C_VCAM1: BioMAP Diversity Plus: 3C Assay for Vascular cell adhesion molecule 1 (VCAM1) Biomarker Activity (AID 2282999). Conditions: BioMAP 3C HUVEC, VCAM1 ELISA, cytokine-stimulated; actives raise or lower the signal. In short, it runs like this:
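Vascular primary endothelium (human umbilical vein) was exposed to chemicals and assayed 24 h later. VCAM-1 levels came from ELISA, with DMSO serving as baseline for bidirectional fitting.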

The nature of test [16]: ATG_NFI_CIS: Attagene CIS-FACTORIAL HepG2 Assay for human Nuclear Factor I (NFI) (AID 2282989). The settings on record: HepG2 cis-regulatory reporter, NFI response element transcription; actives raise or lower the signal. The procedure, abridged: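 HepG2 cells transiently transfected with cis-element-driven multiplexed reporter transcription units, dosed for 24 h. Reporter mRNA quantified by RT-PCR, fluorescent labelling, HpaI digestion and capillary electrophoresis; bidirectional fit versus DMSO baseline.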

For test [17], the target named is Estrogen-related receptor gamma (Homo sapiens) (UniProt P62508). The experiment in a line: ATG_ERRg_TRANS: Attagene TRANS-FACTORIAL HepG2 Assay for human Estrogen-Related Receptor gamma (ERRg) (AID 2282977; active = hit-call score of the fitted dose curve at least 0.9, where 1 is the maximum;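 also: hits increase reporter signal over DMSO so potencies reflect activators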). The settings on record: HepG2 Attagene TRANS reporter, ERRg transactivation. In short, it runs like this:
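Induction of reporter transcripts through a chimeric NR-Gal4 protein is quantified in transfected human HepG2 liver cells after 24 h chemical exposure, using RT-PCR with capillary electrophoresis detection and DMSO as baseline.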

Test [18] is described as follows: ATG_NRF2_ARE_CIS: Attagene CIS-FACTORIAL HepG2 Assay for human Nuclear Factor Erythroid 2 Related Factor 2 (NFR2) response to Antioxidant Response Elements (ARE) (AID 2282992). Conditions: HepG2 Attagene ARE/NRF2 reporter, transcription factor activity; actives raise or lower the signal. In short, it runs like this: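 Readout: reporter mRNA quantified by RT-PCR plus FAM-labelled primer extension, HpaI digestion and capillary electrophoresis, 24 h after dosing transfected HepG2 cells. Gain or loss of signal is fitted bidirectionally against DMSO baseline.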

In test [19] the target is Glucocorticoid receptor (Homo sapiens) (UniProt P04150). The experiment in a line: ATG_GR_TRANS: Attagene TRANS-FACTORIAL HepG2 Assay for human Glucocorticoid Receptor (GR) (AID 2282978; active = hit-call score of the fitted dose curve at least 0.9, where 1 is the maximum;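 also: activators score as hits since higher reporter transcript over DMSO is fitted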). The settings on record: HepG2 Attagene TRANS GR reporter, mRNA transcription. The procedure, abridged: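 HepG2 cells transiently transfected with multiplexed reporter units in which chimeric NR-GAL4 proteins drive GAL4-UAS reporters; 24 h compound exposure. Reporter mRNA measured by RT-PCR, 6-FAM labelling, HpaI digestion and capillary electrophoresis; gain-of-signal fitted versus DMSO.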

Test [20] concerns the target Bile acid receptor (Homo sapiens) (UniProt Q96RI1). The experiment in a line: ATG_FXR_TRANS: Attagene TRANS-FACTORIAL HepG2 Assay for Farnesoid X Receptor (FXR) (AID 2282979; active = hit-call score of the fitted dose curve at least 0.9, where 1 is the maximum;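 also: hits raise reporter mRNA above DMSO so AC50 marks FXR activation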). The settings on record: HepG2 Attagene TRANS FXR-GAL4 reporter transcription. In short, it runs like this:
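HepG2 cells were transiently transfected with GAL4-UAS reporters driven by chimeric NR-Gal4 proteins and dosed for 24 h. Reporter mRNA was quantified by RT-PCR, fluorescent labelling, HpaI digestion and capillary electrophoresis, with gain of signal scored versus DMSO.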

Chain of Hepatocyte nuclear factor 4-alpha (Homo sapiens) (P41235 whole entry, looked up, the tested form may be a part): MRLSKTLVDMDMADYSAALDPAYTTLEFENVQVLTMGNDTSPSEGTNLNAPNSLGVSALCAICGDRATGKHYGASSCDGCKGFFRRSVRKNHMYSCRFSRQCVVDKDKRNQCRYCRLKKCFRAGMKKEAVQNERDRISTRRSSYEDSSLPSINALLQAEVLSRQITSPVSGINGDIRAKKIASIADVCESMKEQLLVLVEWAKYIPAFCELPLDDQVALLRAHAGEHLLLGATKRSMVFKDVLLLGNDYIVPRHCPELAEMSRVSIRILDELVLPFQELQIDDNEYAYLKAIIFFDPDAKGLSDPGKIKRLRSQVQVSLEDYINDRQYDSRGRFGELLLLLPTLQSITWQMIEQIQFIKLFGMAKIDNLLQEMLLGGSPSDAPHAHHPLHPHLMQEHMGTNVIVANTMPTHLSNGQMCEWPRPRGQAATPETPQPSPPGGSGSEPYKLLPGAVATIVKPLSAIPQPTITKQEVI
Chain of Cellular tumor antigen p53 (Homo sapiens) (P04637 whole entry, looked up): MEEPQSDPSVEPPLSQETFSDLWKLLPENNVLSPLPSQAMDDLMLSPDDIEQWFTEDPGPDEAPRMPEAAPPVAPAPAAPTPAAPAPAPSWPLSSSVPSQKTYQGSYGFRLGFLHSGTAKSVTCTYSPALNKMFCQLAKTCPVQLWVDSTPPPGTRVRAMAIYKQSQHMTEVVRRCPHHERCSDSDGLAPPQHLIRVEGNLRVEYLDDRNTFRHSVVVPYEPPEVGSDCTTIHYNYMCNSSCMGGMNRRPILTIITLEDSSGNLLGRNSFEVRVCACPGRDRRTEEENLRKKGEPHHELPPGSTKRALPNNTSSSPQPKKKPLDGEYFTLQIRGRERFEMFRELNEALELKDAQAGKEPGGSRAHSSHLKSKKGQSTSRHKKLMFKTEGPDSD
Chain of Oxysterols receptor LXR-beta (Homo sapiens) (P55055 whole entry, looked up, the tested form may be a part): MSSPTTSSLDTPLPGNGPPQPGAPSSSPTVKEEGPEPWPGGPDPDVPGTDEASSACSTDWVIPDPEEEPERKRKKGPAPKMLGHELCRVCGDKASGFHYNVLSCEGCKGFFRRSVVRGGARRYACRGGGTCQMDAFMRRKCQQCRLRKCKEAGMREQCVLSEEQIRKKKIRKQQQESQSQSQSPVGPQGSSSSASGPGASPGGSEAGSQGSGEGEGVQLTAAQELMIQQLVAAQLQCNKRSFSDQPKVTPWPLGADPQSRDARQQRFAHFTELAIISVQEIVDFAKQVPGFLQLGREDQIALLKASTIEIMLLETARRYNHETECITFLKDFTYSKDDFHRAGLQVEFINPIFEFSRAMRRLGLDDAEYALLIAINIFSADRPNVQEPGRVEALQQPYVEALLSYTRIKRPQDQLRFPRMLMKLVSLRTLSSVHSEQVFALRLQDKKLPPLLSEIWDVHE
Chain of Transcriptional activator Myb (Homo sapiens) (P10242 whole entry, looked up): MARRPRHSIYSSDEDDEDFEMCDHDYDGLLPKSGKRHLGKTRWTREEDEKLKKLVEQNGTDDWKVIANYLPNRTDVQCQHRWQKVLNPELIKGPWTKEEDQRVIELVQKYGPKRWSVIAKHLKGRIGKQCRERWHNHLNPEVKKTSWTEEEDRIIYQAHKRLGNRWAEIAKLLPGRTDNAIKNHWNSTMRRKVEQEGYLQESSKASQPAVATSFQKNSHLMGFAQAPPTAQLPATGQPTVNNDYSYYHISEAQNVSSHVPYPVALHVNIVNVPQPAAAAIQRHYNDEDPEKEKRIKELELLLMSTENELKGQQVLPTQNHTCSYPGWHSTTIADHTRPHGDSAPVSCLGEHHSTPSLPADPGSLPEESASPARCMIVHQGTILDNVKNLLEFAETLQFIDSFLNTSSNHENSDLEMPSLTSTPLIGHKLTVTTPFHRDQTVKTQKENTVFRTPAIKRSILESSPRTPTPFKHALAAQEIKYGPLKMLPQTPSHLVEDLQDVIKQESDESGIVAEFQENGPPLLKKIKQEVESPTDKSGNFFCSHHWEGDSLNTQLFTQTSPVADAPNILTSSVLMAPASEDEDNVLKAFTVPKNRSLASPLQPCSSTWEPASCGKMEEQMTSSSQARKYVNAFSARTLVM
Chain of Nuclear receptor subfamily 4 group A member 2 (Homo sapiens) (P43354 whole entry, looked up, the tested form may be a part): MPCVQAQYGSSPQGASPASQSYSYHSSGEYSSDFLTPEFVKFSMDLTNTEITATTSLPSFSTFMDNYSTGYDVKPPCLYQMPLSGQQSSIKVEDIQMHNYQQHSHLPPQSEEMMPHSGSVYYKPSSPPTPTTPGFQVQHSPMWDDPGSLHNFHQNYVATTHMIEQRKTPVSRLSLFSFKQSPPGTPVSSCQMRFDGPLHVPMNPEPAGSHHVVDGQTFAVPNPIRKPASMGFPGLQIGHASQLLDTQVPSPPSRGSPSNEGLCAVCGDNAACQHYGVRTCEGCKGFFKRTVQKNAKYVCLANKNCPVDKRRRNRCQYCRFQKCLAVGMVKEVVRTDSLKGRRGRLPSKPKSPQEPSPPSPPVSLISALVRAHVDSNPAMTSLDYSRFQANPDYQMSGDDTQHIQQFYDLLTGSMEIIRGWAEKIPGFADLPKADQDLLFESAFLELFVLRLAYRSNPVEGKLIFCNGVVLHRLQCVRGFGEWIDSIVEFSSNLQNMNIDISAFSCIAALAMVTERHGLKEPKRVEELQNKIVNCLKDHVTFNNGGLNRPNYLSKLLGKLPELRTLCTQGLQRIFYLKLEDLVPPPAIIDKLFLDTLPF
Chain of Nuclear respiratory factor 1 (Homo sapiens) (Q16656 whole entry, looked up): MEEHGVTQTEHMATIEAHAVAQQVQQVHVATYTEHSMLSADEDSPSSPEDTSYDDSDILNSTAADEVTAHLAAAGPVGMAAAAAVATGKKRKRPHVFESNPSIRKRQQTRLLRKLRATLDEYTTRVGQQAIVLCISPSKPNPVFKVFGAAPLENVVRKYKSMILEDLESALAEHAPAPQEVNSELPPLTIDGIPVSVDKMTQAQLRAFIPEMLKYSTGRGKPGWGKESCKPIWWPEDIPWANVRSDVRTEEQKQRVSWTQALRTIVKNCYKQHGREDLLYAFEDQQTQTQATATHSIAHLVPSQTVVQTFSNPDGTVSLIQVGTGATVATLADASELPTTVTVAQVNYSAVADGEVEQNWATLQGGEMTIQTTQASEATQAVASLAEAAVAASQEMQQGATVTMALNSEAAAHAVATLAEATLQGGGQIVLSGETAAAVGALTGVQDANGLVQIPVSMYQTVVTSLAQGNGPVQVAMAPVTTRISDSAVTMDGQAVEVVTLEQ
Chain of Oxysterols receptor LXR-alpha (Homo sapiens) (Q13133 whole entry, looked up, the tested form may be a part): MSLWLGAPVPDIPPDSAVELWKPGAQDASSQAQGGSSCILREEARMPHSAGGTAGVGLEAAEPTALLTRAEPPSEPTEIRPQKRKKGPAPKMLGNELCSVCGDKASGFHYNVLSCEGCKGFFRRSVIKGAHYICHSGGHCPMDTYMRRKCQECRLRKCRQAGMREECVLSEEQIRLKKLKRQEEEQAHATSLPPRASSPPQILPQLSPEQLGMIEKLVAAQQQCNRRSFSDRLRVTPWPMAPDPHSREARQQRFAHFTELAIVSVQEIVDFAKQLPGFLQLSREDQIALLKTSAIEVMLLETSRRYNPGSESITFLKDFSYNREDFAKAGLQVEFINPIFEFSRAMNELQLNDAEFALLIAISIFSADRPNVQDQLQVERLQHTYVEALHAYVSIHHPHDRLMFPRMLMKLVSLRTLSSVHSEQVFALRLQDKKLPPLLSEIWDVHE
Chain of Estrogen-related receptor gamma (Homo sapiens) (P62508 whole entry, looked up, the tested form may be a part): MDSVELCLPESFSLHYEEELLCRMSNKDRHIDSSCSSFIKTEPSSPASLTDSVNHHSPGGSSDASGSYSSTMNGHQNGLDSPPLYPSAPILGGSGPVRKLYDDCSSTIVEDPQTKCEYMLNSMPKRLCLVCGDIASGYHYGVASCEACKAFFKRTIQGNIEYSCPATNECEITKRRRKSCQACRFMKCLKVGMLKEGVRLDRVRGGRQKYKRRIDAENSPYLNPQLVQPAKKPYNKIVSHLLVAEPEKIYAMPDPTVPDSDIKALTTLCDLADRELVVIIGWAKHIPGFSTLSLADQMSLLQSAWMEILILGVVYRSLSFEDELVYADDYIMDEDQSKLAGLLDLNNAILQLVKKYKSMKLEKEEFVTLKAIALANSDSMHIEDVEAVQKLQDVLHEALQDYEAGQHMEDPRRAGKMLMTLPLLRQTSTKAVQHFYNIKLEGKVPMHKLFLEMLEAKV
Chain of Myc proto-oncogene protein (Homo sapiens) (P01106 whole entry, looked up): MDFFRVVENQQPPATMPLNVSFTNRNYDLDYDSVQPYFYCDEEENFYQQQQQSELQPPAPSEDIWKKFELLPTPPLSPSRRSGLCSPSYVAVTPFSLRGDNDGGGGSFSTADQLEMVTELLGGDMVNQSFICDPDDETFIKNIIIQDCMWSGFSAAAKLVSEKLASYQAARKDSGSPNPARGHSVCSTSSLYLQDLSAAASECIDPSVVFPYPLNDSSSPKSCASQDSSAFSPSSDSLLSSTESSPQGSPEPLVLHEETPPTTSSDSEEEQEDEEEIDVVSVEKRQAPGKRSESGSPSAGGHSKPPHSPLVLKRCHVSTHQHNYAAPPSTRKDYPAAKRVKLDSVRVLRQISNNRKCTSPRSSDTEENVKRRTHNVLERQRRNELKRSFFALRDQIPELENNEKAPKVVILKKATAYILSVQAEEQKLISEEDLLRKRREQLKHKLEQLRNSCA
Chain of Bile acid receptor (Homo sapiens) (Q96RI1 whole entry, looked up, the tested form may be a part): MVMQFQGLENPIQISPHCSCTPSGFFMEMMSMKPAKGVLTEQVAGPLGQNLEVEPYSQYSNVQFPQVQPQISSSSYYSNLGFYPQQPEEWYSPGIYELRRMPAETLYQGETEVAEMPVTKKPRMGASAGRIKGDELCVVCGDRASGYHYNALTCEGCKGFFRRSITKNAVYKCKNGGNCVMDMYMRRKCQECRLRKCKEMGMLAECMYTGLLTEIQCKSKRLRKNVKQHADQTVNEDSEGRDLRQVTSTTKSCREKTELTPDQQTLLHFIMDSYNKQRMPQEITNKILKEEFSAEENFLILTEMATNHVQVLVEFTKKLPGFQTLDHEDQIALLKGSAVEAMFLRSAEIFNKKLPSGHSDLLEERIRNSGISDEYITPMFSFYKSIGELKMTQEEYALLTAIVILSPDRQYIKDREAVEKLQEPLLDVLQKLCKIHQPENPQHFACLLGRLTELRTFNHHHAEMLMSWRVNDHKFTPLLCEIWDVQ

Regarding `CC(C)(C)C(O)C(Oc1ccc(Cl)cc1)n1cncn1` (stereo not drawn), the call in [1], in [2], in [3], in [4], in test [5] and in test [6] was inactive. Moreover, the call in test [7], in test [8], in test [9], in [10], in [11] and in test [12] was inactive. The result in test [13], in test [14] and in test [15] was inactive. In addition, in test [11], the AC50 was 2.07 µM (active).
For the molecule `CCCN(CCC)c1c([N+](=O)[O-])cc(C(F)(F)F)cc1[N+](=O)[O-]`, the molecule was classed as inactive in test [1], in test [3], in test [5], in test [6], in test [7] and in test [8]. For the same molecule, the molecule was called inactive in test [9], in test [16], in test [13], in test [14] and in test [15]. The AC50 in test [11] was 2.29 µM (active).
Turning to `CC(C)OC(=O)Nc1cccc(Cl)c1`, the molecule was classed as inactive in test [17], in test [2], in test [3], in test [4], in test [5] and in test [6]. The molecule was classed as inactive in [7], in [8], in [9], in test [12], in test [13] and in test [14]. Moreover, the outcome in [15] was inactive. Moreover, the AC50 in test [11] was 39.4 µM (active).
Turning to `C[C@H]1[C@H](c2ccc(Cl)cc2)SC(=O)N1C(=O)NC1CCCCC1`, the call in test [17], in test [2], in test [3], in test [4], in test [5] and in test [7] was inactive. The outcome in test [8], in [9], in test [10], in test [12], in test [13] and in test [15] was inactive. The AC50 in test [18] was 13.5 µM (active); in test [11], 13.7 µM (active); in test [14], 13.1 µM (active).
As for `COP(=S)(OC)Oc1ccc(SC)c(C)c1`, the call in test [1], in [19], in test [4], in test [5], in [6] and in test [7] was inactive. Also, the outcome in test [8], in [9], in [11], in [12], in [13] and in test [14] was inactive. For the same molecule, the outcome in test [15] was inactive. Also, the AC50 in test [2] is 24.9 µM (active); in test [3], 39.3 µM (active).
Consider `CCS(=O)(=O)c1cccnc1S(=O)(=O)NC(=O)Nc1nc(OC)cc(OC)n1`, for which the outcome in [17], in test [19], in test [20], in [3], in test [4] and in [5] was inactive. Also, the call in test [6], in [7], in [8], in test [9], in test [11] and in test [12] was inactive. In addition, the outcome in test [13], in test [14] and in [15] was inactive. For the same molecule, the AC50 in test [18] is 17.6 µM (active) and 19.1 µM (active).

The term AC50 denotes the midpoint of the concentration-response curve, whichever way the signal moves.
